Experimental data as given in the supplement of paper PMC10849652.
The full data set covers some 8,800 targets. This sample favours those with a hit. About 0.5% of all pairs of compound and target were hits.

How the values were obtained:
Assay in all cases: log2 fold change, soluble protein after heating vs DMSO (PISA); higher = thermal stabilisation; K562 lysate, 10 uM; active = over 0.2 and 3.5 SD of the protein, either way, in both replicates (recomputed)
[1] = compound: C1=CC=C(C=C1)[C@H](COC2=CC3=C(C=C2)NC(=O)N3)NC(=O)C4=CC=CN(C4=O)CC5=CC(=C(C=C5)F)F
Procedure, shortened: (§1)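 A 30 min treatment with 10 μM compound was applied to crude K562 extract at 1 mg/mL protein in PBS pH 7.4 with 1 mM MgCl2. Heating for 3 min spanned 48°C-58°C, after which aliquots were pooled, adjusted to 0.5% NP-40 at 4°C and spun at 21,000xg for 90 min. TMTpro 16plex LC-MS/MS of the supernatant, with channel sums equalised, gave values recorded as log-two fold change in thermal stability against solvent controls, from duplicates.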

[2] = compound: CC1=C(SC2=C1C(=N[C@H](C3=NN=C(N32)C)CC(=O)N)C4=CC=C(C=C4)Cl)C
Procedure, shortened: as §1

[3] = compound: CC1=C2C(=CC=C1)N=C(N(C2=O)C3=CC=CC=C3C)CN4C=NC5=C(N=CN=C54)N
Procedure, shortened: as §1

[4] = compound: Cc1sc2c(c1C)C(c1ccc(Cl)cc1)=N[C@@H](CC(=O)OC(C)(C)C)c1nnc(C)n1-2
Procedure, shortened: as §1

[5] = compound: c1ccc([C@@H]2C[C@H]2NC2CCNCC2)cc1
Procedure, shortened: as §1

Measured: log2 fold change

ASCC2 (UniProt Q9H1I8)
Chain of UniProt Q9H1I8 (Q9H1I8 whole entry, looked up): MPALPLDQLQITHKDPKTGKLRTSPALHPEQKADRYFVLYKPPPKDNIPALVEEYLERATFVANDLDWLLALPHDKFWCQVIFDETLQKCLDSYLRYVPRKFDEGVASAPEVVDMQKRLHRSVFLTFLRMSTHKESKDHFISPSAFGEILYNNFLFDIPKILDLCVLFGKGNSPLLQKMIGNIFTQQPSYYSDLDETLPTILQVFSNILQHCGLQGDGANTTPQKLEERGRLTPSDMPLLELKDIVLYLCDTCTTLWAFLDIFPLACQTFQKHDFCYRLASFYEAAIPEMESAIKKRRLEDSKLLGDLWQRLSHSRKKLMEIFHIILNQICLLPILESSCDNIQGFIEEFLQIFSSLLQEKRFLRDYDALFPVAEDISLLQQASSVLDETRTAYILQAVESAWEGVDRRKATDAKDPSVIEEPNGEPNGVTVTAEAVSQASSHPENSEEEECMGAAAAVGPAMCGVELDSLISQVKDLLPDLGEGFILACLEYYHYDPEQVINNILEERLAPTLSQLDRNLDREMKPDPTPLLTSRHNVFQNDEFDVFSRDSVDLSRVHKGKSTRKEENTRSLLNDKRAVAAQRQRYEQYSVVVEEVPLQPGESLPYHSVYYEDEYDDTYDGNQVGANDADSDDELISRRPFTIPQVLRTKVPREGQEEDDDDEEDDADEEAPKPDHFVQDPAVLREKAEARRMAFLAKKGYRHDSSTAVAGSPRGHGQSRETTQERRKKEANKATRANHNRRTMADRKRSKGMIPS
inactive: [1] 0.181 | [2] 0.063 | [3] -0.027 | [4] -0.019 | [5] 0.076

ADD1 isoform 4 (UniProt P35611)
Chain of UniProt P35611 (P35611 whole entry, looked up): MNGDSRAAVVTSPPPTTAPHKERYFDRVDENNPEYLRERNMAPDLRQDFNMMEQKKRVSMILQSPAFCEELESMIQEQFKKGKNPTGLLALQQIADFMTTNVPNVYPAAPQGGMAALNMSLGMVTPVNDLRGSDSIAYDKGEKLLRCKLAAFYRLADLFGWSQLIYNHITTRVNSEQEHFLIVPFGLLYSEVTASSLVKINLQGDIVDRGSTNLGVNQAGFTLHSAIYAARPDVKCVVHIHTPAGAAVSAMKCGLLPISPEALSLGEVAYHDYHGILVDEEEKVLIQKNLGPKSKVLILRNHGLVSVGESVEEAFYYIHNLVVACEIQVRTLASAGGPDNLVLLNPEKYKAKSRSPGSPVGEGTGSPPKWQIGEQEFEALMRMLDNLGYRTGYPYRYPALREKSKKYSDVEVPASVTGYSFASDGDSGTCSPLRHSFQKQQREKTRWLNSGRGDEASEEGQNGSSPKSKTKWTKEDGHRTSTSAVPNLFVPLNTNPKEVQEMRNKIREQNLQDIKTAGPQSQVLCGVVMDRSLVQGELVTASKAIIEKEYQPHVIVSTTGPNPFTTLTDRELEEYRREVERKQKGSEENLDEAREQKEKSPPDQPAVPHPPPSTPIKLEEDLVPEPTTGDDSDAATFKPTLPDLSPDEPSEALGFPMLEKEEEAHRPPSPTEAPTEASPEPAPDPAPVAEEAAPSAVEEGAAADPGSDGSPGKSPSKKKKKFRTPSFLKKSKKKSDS
inactive: [1] 0.22 | [2] 0.088 | [3] 0.12 | [4] -0.099 | [5] -0.571

ABCF3 (UniProt Q9NUQ8)
Chain of UniProt Q9NUQ8 (Q9NUQ8 whole entry, looked up): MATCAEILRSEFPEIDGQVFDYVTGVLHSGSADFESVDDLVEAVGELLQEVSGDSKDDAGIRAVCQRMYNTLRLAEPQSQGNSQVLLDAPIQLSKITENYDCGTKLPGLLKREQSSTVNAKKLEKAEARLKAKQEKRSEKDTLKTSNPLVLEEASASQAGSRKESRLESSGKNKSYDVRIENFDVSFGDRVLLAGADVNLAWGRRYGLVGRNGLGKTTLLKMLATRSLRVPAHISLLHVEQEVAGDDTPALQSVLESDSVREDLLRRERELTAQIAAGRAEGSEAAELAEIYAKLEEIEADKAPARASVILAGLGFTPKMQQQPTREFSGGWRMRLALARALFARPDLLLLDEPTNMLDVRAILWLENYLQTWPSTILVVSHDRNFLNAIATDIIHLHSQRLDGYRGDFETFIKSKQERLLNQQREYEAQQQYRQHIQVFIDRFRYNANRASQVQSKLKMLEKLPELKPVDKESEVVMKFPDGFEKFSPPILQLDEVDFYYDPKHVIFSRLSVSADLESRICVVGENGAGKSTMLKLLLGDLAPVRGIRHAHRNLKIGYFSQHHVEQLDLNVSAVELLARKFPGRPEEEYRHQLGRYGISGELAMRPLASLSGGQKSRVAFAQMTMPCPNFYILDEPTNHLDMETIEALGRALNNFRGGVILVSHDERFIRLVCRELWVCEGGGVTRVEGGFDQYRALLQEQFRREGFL
inactive: [1] 0.002 | [2] -0.016 | [3] 0.031 | [4] 0.013 | [5] 0.06

ANKRD40 (UniProt Q6AI12)
Chain of UniProt Q6AI12 (Q6AI12 whole entry, looked up): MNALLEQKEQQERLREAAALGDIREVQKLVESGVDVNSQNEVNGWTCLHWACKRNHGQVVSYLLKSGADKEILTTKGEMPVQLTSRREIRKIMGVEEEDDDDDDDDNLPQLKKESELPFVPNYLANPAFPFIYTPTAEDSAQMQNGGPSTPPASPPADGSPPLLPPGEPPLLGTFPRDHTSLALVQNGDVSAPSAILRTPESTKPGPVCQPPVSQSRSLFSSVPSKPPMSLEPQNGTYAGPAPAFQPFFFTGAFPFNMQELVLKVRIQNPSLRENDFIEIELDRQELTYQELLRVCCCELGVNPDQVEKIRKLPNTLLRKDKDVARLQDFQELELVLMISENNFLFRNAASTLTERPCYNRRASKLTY
inactive: [1] 0.133 | [2] 0.072 | [3] 0.536 | [4] -0.156 | [5] 0.053
